High-throughput results: PubChem, National Center for Advancing Translational Sciences (NCATS)
PMP22 txn prim – modulators of PMP22 gene transcription in S16 Schwann cells | S16 Pmp22-F2sN Schwann cells, FLuc/NLuc coincidence luminescence, 24 h | Potency, µM (doses to about 57.5 µM), for inactives: at the highest dose activity change, negative = inhibition, actives largely listed as inhibitors | actives 2% (n = 43,000) | AID 1508649; active = clear falling dose curves in both reporters; inconclusive = both reporters move, but less clearly or upward; inactive = either reporter flat; the % is the NLuc reporter signal; note: potency is the fitted concentration of half-maximal effect; % is set by controls: 0 for no effect and ±100 for the full control effect
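qHTS, 1536-well. Cells seeded, compounds added by pin tool, 24 h 37C. Nano-Glo reagent 1 (lysis/FLuc), 10 min RT, read; Stop&Glo, 10 min RT, read NLuc.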
p53null 39C tox – p53 null cell cytotoxicity, nonpermissive temperature; Potency, µM (titrated, usually from 46.1 µM), for the others: top-dose activity, negative = cell killing, actives largely listed as cytotoxic; actives 0.97% (n = 55,000); H1299 p53-null (neo) cells, 39C, ATPlite viability, 24 h;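 note: potency is the fitted concentration of half-maximal effect; 0% = DMSO only and -100% = full killing by 100 µM tamoxifen; nearly all actives have a fitted effect of over 50% in size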
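Cells seeded at 600/well, 37C overnight. Compound added (up to 46 uM), plates shifted to 39C for 24 hr. ATPlite added, luminescence read after 20 min at room temperature.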
S16 F2sN tox – toxic to S16 Pmp22-F2sN Schwann cells; actives 0.48% (n = 43,000); S16 Pmp22-F2sN Schwann cells viability, CellTiter-Glo, 24 h; AID 1508642; Potency, µM (titrated, usually from 57.5 µM), for inactives: top-dose activity change, negative = cytotoxicity, hits mostly cytotoxic; note: potency is the fitted concentration of half-maximal effect; % is set by controls: 0 for no effect and ±100 for the full control effect; nearly all actives have a fitted effect of over 65% in size
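S16 Schwann cells carrying the Pmp22-F2sN reporter, seeded in 1536-well format, were exposed to library compounds for 24 h at 37C. Viability was read as CellTiter-Glo luminescence after 15 min at room temperature.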
mTORC1 inh – inhibitors of mTORC1 signaling in Tsc2-/- p53-/- MEF cells. Tsc2-/- p53-/- MEF, phospho-rpS6 immunofluorescence/PI, 24 h. Potency, µM (doses to about 38.3 µM), without a hit: top-dose activity change, negative = inhibition, actives largely listed as inhibitors. actives 0.78% (n = 44,000). AID 493208;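 note: potency is the fitted concentration of half-maximal effect; plate controls were DMSO for no effect and rapamycin for full effect; nearly all actives have a fitted effect of over 50% in size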
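Tsc2-/-, p53-/- mouse embryonic fibroblasts (empty-vector line) exposed to compound 24 hrs at 37 C, fixed, immunostained for phospho-rpS6 and counterstained with propidium iodide. Acumen laser scanning gives % positive cells from Alexa 488/PI ratio, thresholded using 7.5 nM rapamycin; PI count gives viability.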
SKOV3 invasion – blocks SKOV3ip1 adhesion and invasion in omental model. SKOV3ip1-GFP adhesion/invasion on 3D omental model, fluorescence. Potency, µM (top dose mostly 45.8 µM), for inactives: at the highest dose activity change, negative = inhibition, usual class: inhibitors. actives 0.1% (n = 46,000). AID 1963576;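 note: potency is the fitted concentration of half-maximal effect; plate controls were DMSO wells for no effect and tomatine positive control wells for full effect; nearly all actives have a fitted effect of over 65% in size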
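Adhesion/invasion was scored as fixed GFP-labeled SKOV3ip1 cell counts (488/509 nm), normalized to DMSO and tomatine controls. Cancer cells in serum-free medium, with four compound doses (0.36-46 umol/L), sat 2 hr at RT then 16 hr at 37 C on a 48 hr fibroblast/mesothelial/ECM culture.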
p53null 32C kill – kills p53 null cells at the permissive temperature | AID 903 | H1299-neo p53 null cells, ATP luminescence, 24 h, 32C | actives 0.62% (n = 55,000) | Potency, µM (highest dose often 46.1 µM), for the others: top-dose activity change, negative = cytotoxicity, hits mostly cytotoxic;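 note: potency is the fitted concentration of half-maximal effect; 0% = DMSO only and -100% = full killing by 100 µM tamoxifen; nearly all actives have a fitted effect of over 55% in size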
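Luminescent ATP readout gave cell viability of p53-null H1299-neo cells after a 24 h compound exposure at the permissive 32C. Titrations ran up to 46 uM, and AC50s were fitted with the standard Hill equation.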
NLuc saturating – NanoLuc enzyme inhibition artifact for PMP22 screen; shares compounds with PMP22 txn prim; Secreted NLuc enzyme (filtered S16 cell medium), Nano-Glo luminescence; Potency, µM (doses to about 57.5 µM), for the others: at the top dose activity change, negative = inhibition, actives largely listed as inhibitors; actives 4% (n = 690); AID 1508638; note: potency is the fitted concentration of half-maximal effect; % is set by controls: 0 for no effect and ±100 for the full control effect
NLuc Km ctr – NanoLuc inhibition at Km substrate, PMP22 artifact check | shares compounds with PMP22 txn prim | AID 1508639 | actives 5% (n = 690) | secreted NLuc enzyme, coelenterazine luminescence, Km conditions | Potency, µM (doses to about 57.5 µM), for inactives: at the top dose activity change, negative = inhibition, hits mostly inhibitors; note: potency is the fitted concentration of half-maximal effect; % is set by controls: 0 for no effect and ±100 for the full control effect
FLuc counter – counter-screen for PMP22 expression modulators: firefly luciferase inhibition; shares compounds with PMP22 txn prim; purified P. pyralis FLuc, luminescence, 10 min; Potency, µM (series often up to 57.5 µM), without a hit: at the highest dose activity, negative = inhibition, usual class: inhibitors; 690 tested, under 10 active; AID 1508640; note: % of control where 0% means no effect
Target sequence (P08659 whole entry, looked up): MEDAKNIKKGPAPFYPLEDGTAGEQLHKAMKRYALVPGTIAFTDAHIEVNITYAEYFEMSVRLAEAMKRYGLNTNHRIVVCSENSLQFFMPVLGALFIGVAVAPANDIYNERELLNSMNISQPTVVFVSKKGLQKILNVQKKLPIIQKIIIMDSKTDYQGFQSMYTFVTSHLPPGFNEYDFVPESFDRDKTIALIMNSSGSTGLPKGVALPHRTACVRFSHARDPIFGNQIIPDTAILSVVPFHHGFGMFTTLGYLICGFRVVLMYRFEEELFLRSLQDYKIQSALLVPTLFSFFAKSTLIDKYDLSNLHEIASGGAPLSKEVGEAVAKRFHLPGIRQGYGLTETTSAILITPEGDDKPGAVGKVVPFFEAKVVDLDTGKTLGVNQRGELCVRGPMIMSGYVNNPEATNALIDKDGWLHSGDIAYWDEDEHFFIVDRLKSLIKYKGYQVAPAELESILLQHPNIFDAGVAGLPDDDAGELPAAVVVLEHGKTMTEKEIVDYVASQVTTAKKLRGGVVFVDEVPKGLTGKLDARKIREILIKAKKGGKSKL
S16 viab conf – confirmation of cytotoxicity in S16 Pmp22-F2sN Schwann cells (luciferase reporters placed in the Pmp22 gene) | shares compounds with PMP22 txn prim | S16 Schwann cells viability, CellTiter-Glo ATP luminescence, 24 h | Potency, µM (titrated, usually from 57.5 µM), without a hit: at the top dose activity change, negative = viability loss, hits mostly cytotoxic | actives 7% (n = 690) | AID 1508641; note: potency is the fitted concentration of half-maximal effect; % is set by controls: 0 for no effect and ±100 for the full control effect
PMP22 txn conf – confirmation of modulators of PMP22 gene transcription in S16 cells; Potency, µM (top dose mostly 57.5 µM), inactives show at the top dose activity change, negative = inhibition, hits mostly inhibitors; actives 22% (n = 690); S16 Schwann cells Pmp22-F2sN, dual luciferase, 24 h; AID 1508646; shares compounds with PMP22 txn prim; active = clear falling dose curves in both reporters; inconclusive = both reporters move, but less clearly or upward; inactive = either reporter flat; the % is the FLuc reporter signal; note: potency is the fitted concentration of half-maximal effect
PMP22 HiBiT cnf – confirmation of modulators of rat PMP22 protein expression. S16 Schwann cells Pmp22-HiBiT, luminescence, 48 h. shares compounds with PMP22 txn prim. 95 tested, under 10 active. Potency, µM (titrated, usually from 27.9 µM), without a hit: top-dose activity change, negative = inhibition, actives largely listed as inhibitors
Target sequence (P25094 whole entry, looked up): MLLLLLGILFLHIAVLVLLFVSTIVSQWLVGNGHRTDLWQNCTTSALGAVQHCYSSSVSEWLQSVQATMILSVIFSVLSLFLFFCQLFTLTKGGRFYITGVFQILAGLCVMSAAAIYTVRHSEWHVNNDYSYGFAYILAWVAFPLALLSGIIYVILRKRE
Numbers without * were called inactive; i = inactive; ? = inconclusive; / = no result given. Rows were chosen to be rich in hits. Some 3.1% of all compounds tested hit in one or more screens of this group. Unless noted, calls come from the whole dose curve; as a rule, active = well fitted curve in the direction sought with a large enough effect; inconclusive = small, poorly fitted or top-dose-only effect, or another doubt; inactive = no such curve, though single readings can be large; an effect the other way counts as inactive or inconclusive.

SMILES	PMP22 txn prim	p53null 39C tox	S16 F2sN tox	mTORC1 inh	SKOV3 invasion	p53null 32C kill	NLuc saturating	NLuc Km ctr	FLuc counter	S16 viab conf	PMP22 txn conf	others
CN(C)CCOc1cc(-c2cn[nH]c2)ccc1NC(=O)C1COc2ccccc2O1 (stereo unspecified)	/	/	/	/	17%	/	/	/	/	/	/
Cc1ccc([C@@H]2O[C@H](CO)[C@@H](O)[C@H](O)[C@@H]2O)cc1Cc1ccc(-c2ccc(F)cc2)s1	/	/	/	/	6%	/	/	/	/	/	/
O=S(=O)(Nc1ccc2oc3c(c2c1)CCCC3)c1cc(Cl)ccc1Cl	4%	37%	14%	1%	1%	79%	/	/	/	/	/
Nc1ncnc2ccccc12	/	/	/	/	2%	/	/	/	/	/	/
COc1cccc(CNC(=O)c2cc3c(=O)n(C)c4ccccc4c3n2C)c1	13µM*	-26%	14%	2%	-13%	-4%	-9%	-2%	5%	-14%	?
COc1ccc(NC(=O)CSc2nc(-c3cccs3)cc(C(F)(F)F)n2)cc1Cl	?	-13%	0%	-27%	i	-1%	/	/	/	/	/
CC(=O)c1c(C)oc2c(Cl)cc(NS(=O)(=O)c3ccc(Cl)cc3)cc12	?	21%	26%	-2%	9%	14%	/	/	/	/	/
O=C(Nc1ccc(Cl)cc1)c1cnn2c1NC(c1ccccc1)=CC2c1ccccc1 (stereo unspecified)	14µM*	?	?	-9%	-5%	-23%	?	?	4%	22%	?
O=C1CCCC2=C1C(c1[nH]ncc1Cl)N=C(Nc1nc3ccccc3o1)N2 (stereo unspecified)	/	/	/	/	-8%	/	/	/	/	/	/
Cc1cc(C)cc(NC(=O)c2cccc3c2C(=O)N(C2CCCCC2)C3)c1	1%	-2%	17%	-6%	i	-2%	/	/	/	/	/
COc1cc(C)c(C=CC(C)=CC=CC(C)=CC(=O)O)c(C)c1C	/	/	/	/	-22%	/	/	/	/	/	/
Cc1n[nH]c(C)c1Cc1sc2c(c1C(=O)N1C[C@H](O)CO1)c(=O)n(C)c(=O)n2CC(C)C	/	/	/	/	0%	/	/	/	/	/	/
Cc1cccc2c1N(CCOc1ccc(C(C)(C)C)cc1)C(=O)C2=O	/	/	/	/	/	-13%	/	/	/	/	/
COc1cc(NS(=O)(=O)c2ccc3[nH]c4c(c3c2)CCCCCC4)cc(OC)c1	?	10%	-17%	?	1%	51%	/	/	/	/	/
CCOC(=O)c1ccc(N2C(=O)c3[nH]nc(-c4ccc(C)cc4)c3C2c2ccc(O)c(OCC)c2)cc1 (stereo unspecified)	13µM*	28%	-20%	1%	0%	27%	-12%	-13%	-3%	?	?	PMP22 HiBiT cnf=-17%
COc1ccc(-c2cc(C(F)(F)F)n3nc(C)c(-c4ccccc4)c3n2)cc1OC	11µM*	-12%	23%	-11%	i	2%	0%	2%	5%	-7%	?
CCOC(=O)c1cc2c(=O)n3ccccc3nc2n(C)c1=NC(=O)c1c(-c2c(F)cccc2Cl)noc1C	2.1µM*	3%	0%	-12%	3%	1%	?	-17%	5%	12%	-17%
COc1ccccc1CNC(=O)Cn1c(=O)oc2cc(S(=O)(=O)N3CCC(C)CC3)ccc21	13µM*	-6%	?	-5%	-9%	?	-12%	-1%	1%	-18%	-26%
COc1ccc(-c2noc(CSc3nnc(-c4ccncc4)n3-c3ccc(C)cc3)n2)cc1	8.9µM*	15%	-23%	-4%	i	0%	?	?	-12%	-24%	3.7µM*	PMP22 HiBiT cnf=?
COc1ccccc1NC(=O)CSc1nnc2c(n1)[nH]c1ccccc12	?	-12%	?	?	i	-8%	/	/	/	/	/
CCCCCOc1ccccc1CN1C(=O)C(=O)c2cc(C)ccc21	14µM*	?	0%	?	i	2%	?	?	-1%	-6%	?
COCCn1c(SCc2ccccc2F)nc2c([nH]c3ccccc32)c1=O	11µM*	16%	1%	-6%	-5%	-5%	-6%	0%	6%	-21%	?
C[C@@H]1COC(Nc2ccc3ncnc(Nc4ccc(OCc5nccs5)c(Cl)c4)c3c2)=N1	/	/	/	/	-22%	/	/	/	/	/	/
